Most compounds without a hit are left out; they make up all but 1% or so of the library.
VCAM1 TNFa inh – reduces TNF alpha induced VCAM1 expression in HUVEC; HUVEC TNFa-induced VCAM-1 immunofluorescence, high-content imaging; inhibition, % at 2 µM; actives 0.48% (n = 95,000);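 active means inhibition above the batch mean plus 3 SD, with images confirmed as a hit by eye, cut at about 37% in these data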;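 further: 0% = TNF-stimulated DMSO wells and 100% = unstimulated control wells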
E-sel TNF inh – blocks E-selectin expression induced by TNF alpha; HUVEC TNFa-induced E-selectin immunofluorescence, high content; inhibition, % at 2 µM; actives 0.71% (n = 120,000); AID 1246;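 active means inhibition above the batch mean plus 3 SD, and confirmed as a hit on visual image review, cut at about 43% in these data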;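 further: 0% = TNF-stimulated DMSO wells and 100% = unstimulated control wells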
cytoskel mod – alters cytoskeleton assembly in HUVEC cells | HUVEC TNFa F-actin phalloidin imaging, high content | AID 836 | inhibition, % at 2 µM | actives 0.18% (n = 91,000);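 active means inhibition above the batch mean plus 3 SD and confirmed as a hit by visual image inspection, cut at about 30% in these data, passing the limit was not always enough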
TNFa cytotox – HUVEC cytotoxicity counter-screen, TNF alpha stimulated; actives 0.17% (n = 93,000); HUVEC TNFalpha-stimulated, Hoechst cell count, imaging; cell count reduction, % at 2 µM; AID 848;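 active means cell count reduction exceeding the screen mean by over 5 SD, scaled to untreated wells per plate, cut at about 78% in these data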;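 further: cells counted after 24 h of TNF alpha exposure following the 1 h pretreatment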
An asterisk follows results filed as active; ? = inconclusive; nt = not tested or not shown.

SMILES | VCAM1 TNFa inh | E-sel TNF inh | cytoskel mod | TNFa cytotox
COc1cc(/C=C/C(=O)N2CCCc3ccccc32)cc(OC)c1OC | nt | -8 | nt | nt
CC1CCN(c2nc3nonc3nc2Nc2ccc(F)cc2)CC1 | nt | 4 | nt | nt
CCOC(=O)Cc1csc(NC(=O)CN2C(=O)c3ccccc3S2(=O)=O)n1 | nt | 96* | nt | nt
COc1ccc(NC(=O)CCNS(=O)(=O)c2ccc3c(c2)c(=O)n(C)c(=O)n3C)c(OC)c1 | nt | -10 | nt | nt
Cc1cccc(C(=O)N/N=C/c2ccc(OC3CSC3)cc2)c1 | 5 | -26 | -3 | -10
CCC(=O)N1c2ccc(S(=O)(=O)CCC(=O)NC3CCCC3)cc2CC1C (stereo not given) | 0 | -6 | 8 | -31
CCc1ccccc1NC1c2ccccc2C(=O)N1Cc1ccco1 (stereo not given) | nt | -17 | nt | nt
O=C(ONC1=NCCCCC1)c1ccc([N+](=O)[O-])cc1 | nt | 2 | nt | nt
C=CS(=O)(=O)c1ccc(Oc2ccc(S(=O)(=O)C=C)cc2)cc1 | nt | 100* | nt | nt
COC1(c2ccccc2)NC(=S)NN=C1c1ccccc1 (stereo not given) | ? | 3 | ? | 100*
Cc1ccc(NC(=O)CSc2nc3ccccc3c3nc(CCc4c(C)n[nH]c4C)nn23)cc1F | -13 | 82* | 4 | -6
Cn1c(=O)c2c(nc(SCC(=O)NC34CC5CC(CC(C5)C3)C4)n2C)n(C)c1=O | 1 | 68* | -16 | 14
Cc1ccc(C(=O)C2CCN(CC(=O)Nc3nc(C)cs3)CC2)cc1 | 11 | -48 | 14 | -1
CCN1C(=O)CSC1=NC12CC3CC(CC(C3)C1)C2 | 96* | -2 | -22 | 66
CC1=C(C(=O)N(C)C)C(c2ccc(C)s2)NC(=S)N1 (stereo not given) | nt | 20 | nt | nt
COC(=O)C(Cc1ccccc1)NC(=O)c1cccc(S(=O)(=O)N(C)C)c1 (stereo not given) | nt | -9 | nt | nt
Cc1ccc(C(=O)c2coc3cc([N+](=O)[O-])c(O)c([N+](=O)[O-])c23)cc1 | nt | -10 | nt | nt
CCC(=O)N1CCc2cc(S(=O)(=O)Nc3ccc4c(c3)OCCO4)ccc21 | -2 | -9 | -14 | 0
O=C(C1CCN(Cc2cccs2)CC1)N1CCN(Cc2ccc3c(c2)OCO3)CC1 | nt | -18 | nt | nt
Cc1ccc(C)n1-c1cccc(NC(=O)c2ccccc2)c1 | nt | 93* | nt | nt
CCn1c2ccccc2c2cc(NC(=O)c3cc(OC)c(OC)c(OC)c3)ccc21 | 95* | 38 | -4 | 71
CCCOC(=O)C1=C(C)NC2=C(C(=O)CC(C)(C)C2)C1c1ccc(N(C)C)cc1 (stereo not given) | -5 | 0 | 44 | -6
Cc1cc(C)n(-c2nc3ccccc3nc2N2CCN(C(=O)c3ccc(Cl)cc3)CC2)n1 | 92* | -16 | 18 | nt
Cc1ccc(C(=O)/C=C/Nc2cccc([N+](=O)[O-])c2)o1 | nt | 3 | nt | nt
COc1ccccc1CNC(=O)CSc1nc(N)c(C#N)c(-c2cccs2)c1C#N | 11 | nt | -2 | -13
SMILES | VCAM1 TNFa inh | E-sel TNF inh | cytoskel mod | TNFa cytotox
COc1ccc2[nH]c(C)c(CCNC(=S)Nc3cc(C)cc(C)c3)c2c1 | nt | -10 | nt | nt
CCCn1c(SCC(=O)N2c3ccccc3Sc3ccccc32)nc2c1c(=O)n(C)c(=O)n2C | 1 | 65* | 13 | -6
Cc1csc(NC(=O)CCN2C(=O)c3ccccc3S2(=O)=O)n1 | 22 | 5 | -5 | 0
COc1ccc(C2=Nn3c(nnc3-c3ccccc3OC)SC2)cc1OC | 48* | -24 | nt | 55
COc1cccc(-c2cnc(NCc3cc(Cl)ccc3O)n2C)c1 | 21 | 60* | 15 | -16
Clc1ccccc1CSc1nncn1NC/C=C/c1ccccc1 | nt | -15 | nt | nt
O=C(c1ccc(=O)oc1)N1CCCc2ccccc21 | 19 | -39 | -10 | -37
O=C(CN1CCN(CC(=O)Nc2ccc(OCc3ccccc3)cc2)CC1)Nc1ccc(F)cc1 | -2 | 64* | 41 | 3
Cc1ccc(-n2c(C)cc(C=C(C#N)C#N)c2C)cc1 | 10 | 52* | -1 | -13
CCN(CC)S(=O)(=O)c1ccc(OC)c(NC(=O)c2cc(C)on2)c1 | nt | -19 | nt | nt
COc1ccccc1-c1nnc2n1N=C(c1ccc(O)c(O)c1)CS2 | 96* | 29 | 2 | 56
CC(C)(C)c1ccc(S(=O)(=O)Nc2cccc(C3OCCCO3)c2)cc1 | nt | -54 | nt | nt
CCn1c2ccc(/C(C)=N\O)cc2c2cc(/C(C)=N\O)ccc21 | -1 | 100* | 37 | -7
CC1(C)CC(=O)c2cc(OCC(=O)NCCCN3CCN(c4ccc(F)cc4)CC3)ccc2O1 | -3 | nt | 48* | -25
NC(=S)N/N=C\c1ccc(-c2cccc(Cl)c2Cl)o1 | 80* | 1 | -64 | 49
CC(=O)c1c(C)oc2ccc(N(C(C)=O)S(=O)(=O)c3ccc(Cl)c([N+](=O)[O-])c3)cc12 | 88* | 7 | -20 | 8
CCn1cc(C(=O)C(F)(F)F)c2ccccc21 | -12 | 4 | 5 | 9
O=C(c1cccc(F)c1)N1CCN(S(=O)(=O)c2ccc(C(F)(F)F)cc2)CC1 | 15 | 83* | 21 | -8
Cc1cc(C)c(Cn2c(=O)n(CCCC(=O)NCc3ccco3)c(=O)c3ccccc32)c(C)c1 | 6 | -27 | 1 | -6
O=S(=O)(Nc1ccc(-n2cccc2)cc1)c1ccccc1 | 40* | 36 | -25 | 26
COCCNC(=O)COC(=O)c1cc(-c2ccc(OC)cc2)nc2ccccc12 | nt | 6 | nt | nt
CNC(=O)N(O)C1N(c2ccccc2)C(=S)SC1(C)C (stereo not given) | nt | 6 | nt | nt
CCOC(=O)c1c(NC(=O)COC(=O)c2c(C)noc2C)sc2c1CCC2 | -9 | 11 | -5 | 1
CCOC(=O)c1ccc(-n2ccnc2)c(NC(=O)c2ccc(Cl)cc2)c1 | nt | 62* | nt | nt
CCOC1=NC(C(=O)O)c2ccccc2/C(=C(/C)Cl)N1 (stereo not given) | 92* | nt | -12 | 54
SMILES | VCAM1 TNFa inh | E-sel TNF inh | cytoskel mod | TNFa cytotox
CSc1ccc(/C=N/NC(=O)CN2CCN(Cc3ccc(C)cc3)CC2)cc1 | nt | 88* | nt | nt
COc1ccc(C2=NOC3(CC(=O)N(c4ccc5ccccc5c4)C3=O)C2)c(OC)c1 (stereo not given) | 4 | 0 | -10 | -3
CCOc1cc(C(=O)NCc2ccc(-c3nc4ccccc4o3)cc2)cc(OCC)c1OCC | -26 | 66* | 1 | nt
N#CCc1ccc(NS(=O)(=O)c2cccs2)cc1 | nt | 64* | nt | nt
COC(=O)c1nnn(-c2ccccc2)c1N | -18 | 6 | 2 | nt
O=C(Cn1cc(C(=O)C(F)(F)F)c2cc(Br)ccc21)N1CCOCC1 | nt | 61* | nt | nt
Cc1ccc(N/N=C/c2ccc3c(c2)OCCO3)cc1Cl | nt | -7 | nt | nt
Cc1csc(NC(=O)CSc2nnc(-c3cccs3)n2C)n1 | 12 | -13 | 65* | -27
OCCCc1nc2n(n1)C(c1cccs1)C=C(c1ccc(Br)cc1)N2 (stereo not given) | -16 | -5 | -4 | -8
COc1ccccc1OCCC(=O)OCC(=O)c1c(N)n(C)c(=O)n(C)c1=O | nt | -57 | nt | nt
COc1ccc(CSCC(=O)Nc2ccccc2SC)cc1 | nt | 6 | nt | nt
COc1ccccc1N1CCN(C(=O)c2ccc(Br)s2)CC1 | nt | 80* | nt | nt
COc1cc(C2Nc3ccc4ncccc4c3C3=C2C(=O)CCC3)cc(OC)c1O (stereo not given) | 91* | -6 | -6 | -18
COCCCNC(=O)c1cn(C)c(=O)c2cc(OC)c(OC)cc12 | ? | nt | -25 | 100*
O=C(OCn1ncc(Br)c(Br)c1=O)c1ccc(F)cc1 | 81* | 90* | -7 | 28
Cc1cc(C(N)=O)c2cc(Br)ccc2n1 | -17 | 8 | -3 | -6
O=S1(=O)CCN(C(CCO)c2cccc(C(F)(F)F)c2)CC1 (stereo not given) | nt | 95* | nt | nt

Bioassay records deposited in PubChem BioAssay by Columbia University Molecular Screening Center.
